Source: PubChem BioAssay AID1159580 (chemical genetic matrix, 2015)
Among all 5,500 compounds or so, about 2,000 (36%) were called active. Inconclusive results (about 18%) are left out. No stated cut-off is given here; in the data, active means normalized growth mostly below about 0.91 (no sharp cut-off); inconclusive means no clear call, values can overlap the other calls; inactive means mostly above about 0.92. Some of the results follow.

Experiment: chemical genetic growth profiling, strain panel (AID 1159580);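 further: tested at 20 µM; growth read once vehicle control cultures reached saturation at 30 °C; 1 = growth at the plate median or of vehicle wells; lower values mean less growth of the strain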
Conditions: growth OD

Measured: normalized growth

C#CCOS(=O)OC1CCCCC1Oc1ccc(C(C)(C)C)cc1 (stereo unspecified)
inactive: S. cerevisiae deletion strains, locus YAL013W, strain DEP1, active compounds read low 1.01 | S. cerevisiae deletion strains, locus YBR021W, strain FUR4, active compounds read low 1.03 | S. cerevisiae deletion strains, locus YBR229C, strain ROT2, active compounds read low 1.02 | S. cerevisiae deletion strains, locus YCL029C, strain bik1, active compounds read low 1.01 | S. cerevisiae deletion strains, locus YDL035C, strain GPR1, active compounds read low 1 | S. cerevisiae deletion strains, locus YDL074C, strain BRE1, active compounds read low 1.07 | S. cerevisiae deletion strains, locus YDL101C, strain DUN1, active compounds read low 1.02 | S. cerevisiae deletion strains, locus YDL134C, strain PPH21, active compounds read low 1.02 | S. cerevisiae deletion strains, locus YDL185W, strain tfp1, active compounds read low 0.982 | S. cerevisiae deletion strains, locus YDL192W, strain arf1, active compounds read low 1 | S. cerevisiae deletion strains, locus YDR101C, strain arx1, active compounds read low 0.987 | S. cerevisiae deletion strains, locus YDR150W, strain NUM1, active compounds read low 1.02 | S. cerevisiae deletion strains, locus YDR162C, strain NBP2, active compounds read low 1.02 | S. cerevisiae deletion strains, locus YDR318W, strain mcm21, active compounds read low 1 | S. cerevisiae deletion strains, locus YDR388W, active compounds read low 0.994 | S. cerevisiae deletion strains, locus YDR502C, strain sam2, active compounds read low 0.993 | S. cerevisiae deletion strains, locus YEL061C, strain CIN8, active compounds read low 1.01 | S. cerevisiae deletion strains, locus YER110C, active compounds read low 0.998 | S. cerevisiae deletion strains, locus YER155C, strain BEM2, active compounds read low 1.02 | S. cerevisiae deletion strains, locus YER167W, strain BCK2, active compounds read low 1.01 | S. cerevisiae deletion strains, locus YGL078C, strain dbp3, active compounds read low 0.977 | S. cerevisiae deletion strains, locus YGL086W, strain mad1, active compounds read low 1 | S. cerevisiae deletion strains, locus YGL248W, strain PDE1, active compounds read low 1.02 | S. cerevisiae deletion strains, locus YGR078C, strain PAC10, active compounds read low 1.02 | S. cerevisiae deletion strains, locus YGR135W, strain pre9, active compounds read low 1 | S. cerevisiae deletion strains, locus YGR229C, strain SMI1, active compounds read low 1.04 | S. cerevisiae deletion strains, locus YGR252W, strain gcn5, active compounds read low 0.987 | S. cerevisiae deletion strains, locus YHR030C, strain SLT2, active compounds read low 1.02 | S. cerevisiae deletion strains, locus YHR079C, strain IRE1 (second series), active compounds read low 0.994 | S. cerevisiae deletion strains, locus YHR094C, strain hxt1, active compounds read low 0.988 | S. cerevisiae deletion strains, locus YHR129C, strain ARP1, active compounds read low 1.02 | S. cerevisiae deletion strains, locus YHR200W, strain rpn10, active compounds read low 0.99 | S. cerevisiae deletion strains, locus YIL066C, strain RNR3, active compounds read low 1.02 | S. cerevisiae deletion strains, locus YIL073C, strain SPO22, active compounds read low 1.01 | S. cerevisiae deletion strains, locus YIL125W, strain kgd1, active compounds read low 0.988 | S. cerevisiae deletion strains, locus YIR030C, strain dcg1, active compounds read low 0.984 | S. cerevisiae deletion strains, locus YJL095W, strain BCK1, active compounds read low 1.02 | S. cerevisiae deletion strains, locus YJL134W, strain LCB3, active compounds read low 1.01 | S. cerevisiae deletion strains, locus YJL168C, strain set2, active compounds read low 0.989 | S. cerevisiae deletion strains, locus YJL187C, strain SWE1 (second series), active compounds read low 1.02 | S. cerevisiae deletion strains, locus YJR043C, strain POL32, active compounds read low 1.01 | S. cerevisiae deletion strains, locus YJR075W, strain HOC1, active compounds read low 1.04 | S. cerevisiae deletion strains, locus YKL009W, strain mrt4, active compounds read low 0.971 | S. cerevisiae deletion strains, locus YKL068W, active compounds read low 0.994 | S. cerevisiae deletion strains, locus YKL085W, strain MDH1 (second series), active compounds read low 0.988 | S. cerevisiae deletion strains, locus YKL085W, strain MDH1, active compounds read low 0.988 | S. cerevisiae deletion strains, locus YKL190W, strain CNB1, active compounds read low 1 | S. cerevisiae deletion strains, locus YKR001C, strain vps1, active compounds read low 0.993 | S. cerevisiae deletion strains, locus YLR039C, strain RIC1, active compounds read low 1.04 | S. cerevisiae deletion strains, locus YLR058C, strain SHM2, active compounds read low 1.02 | S. cerevisiae deletion strains, locus YLR102C, strain apc9, active compounds read low 0.983 | S. cerevisiae deletion strains, locus YLR262C, strain YPT6, active compounds read low 1.05 | S. cerevisiae deletion strains, locus YLR268W, strain sec22, active compounds read low 0.999 | S. cerevisiae deletion strains, locus YLR330W, strain CHS5, active compounds read low 1.02 | S. cerevisiae deletion strains, locus YLR342W, strain FKS1 (second series), active compounds read low 1.01 | S. cerevisiae deletion strains, locus YLR371W, strain rom2, active compounds read low 0.983 | S. cerevisiae deletion strains, locus YLR418C, strain cdc73, active compounds read low 1.02 | S. cerevisiae deletion strains, locus YML016C, strain PPZ1, active compounds read low 1.02 | S. cerevisiae deletion strains, locus YML032C, strain rad52, active compounds read low 0.986 | S. cerevisiae deletion strains, locus YML124C, strain tub3, active compounds read low 0.995 | S. cerevisiae deletion strains, locus YMR078C, strain ctf18, active compounds read low 0.996 | S. cerevisiae deletion strains, locus YMR223W, strain ubp8, active compounds read low 1 | S. cerevisiae deletion strains, locus YMR263W, strain SAP30, active compounds read low 1.03 | S. cerevisiae deletion strains, locus YMR307W, strain GAS1, active compounds read low 1.02 | S. cerevisiae deletion strains, locus YNL067W, strain RPL9B, active compounds read low 1.02 | S. cerevisiae deletion strains, locus YNL128W, strain TEP1, active compounds read low 1.02 | S. cerevisiae deletion strains, locus YNL153C, strain GIM3, active compounds read low 1.02 | S. cerevisiae deletion strains, locus YNL233W, strain BNI4, active compounds read low 1.03 | S. cerevisiae deletion strains, locus YNL250W, strain rad50, active compounds read low 0.992 | S. cerevisiae deletion strains, locus YNL271C, strain bni1, active compounds read low 0.978 | S. cerevisiae deletion strains, locus YNL298W, strain CLA4, active compounds read low 0.998 | S. cerevisiae deletion strains, locus YNL307C, strain MCK1, active compounds read low 0.992 | S. cerevisiae deletion strains, locus YNL322C, strain KRE1, active compounds read low 1.02 | S. cerevisiae deletion strains, locus YNR052C, strain pop2, active compounds read low 0.987 | S. cerevisiae deletion strains, locus YOL006C, strain TOP1, active compounds read low 1.07 | S. cerevisiae deletion strains, locus YOL012C, strain htz1 0.994 | S. cerevisiae deletion strains, locus YOL147C, strain pex11, active compounds read low 0.994 | S. cerevisiae deletion strains, locus YOR061W, strain CKA2, active compounds read low 1.01 | S. cerevisiae deletion strains, locus YOR069W, strain VPS5, active compounds read low 1 | S. cerevisiae deletion strains, locus YOR136W, strain idh2, active compounds read low 0.992 | S. cerevisiae deletion strains, locus YOR144C, strain elg1, active compounds read low 0.996 | S. cerevisiae deletion strains, locus YOR184W, strain ser1, active compounds read low 0.964 | S. cerevisiae deletion strains, locus YOR316C, strain cot1, active compounds read low 0.996 | S. cerevisiae deletion strains, locus YPL055C, strain LGE1, active compounds read low 1.05 | S. cerevisiae deletion strains, locus YPL241C, strain CIN2, active compounds read low 1.03 | S. cerevisiae deletion strains, locus YPR119W, strain clb2, active compounds read low 0.997 | S. cerevisiae deletion strains, locus YPR141C, strain kar3, active compounds read low 0.99 | S. cerevisiae deletion strains, locus YPR163C, strain tif3, active compounds read low 0.999 | S. cerevisiae deletion strains, locus YPR167C, strain met16, active compounds read low 0.994 | S. cerevisiae deletion strains, strain wtn01, active compounds read low 0.991 | S. cerevisiae strains, strain wild type, active compounds read low 1.01
